Sfp PPTase inh – inhibitors of Bacillus subtilis Sfp phosphopantetheinyl transferase; Q9F4F7; Biochemical Sfp PPTase activity, qHTS; Potency, µM, for the others: largest response in the series, negative = inhibition, hits mostly inhibitors; 310,000 compounds, 3.5% hits; AID 1490;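 further: the enzyme is Sfp with the accession as filed and its product quenches rhodamine fluorescence; 0% = enzyme reaction without inhibitor and -100% = no enzyme wells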
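Buffer: 50 mM Hepes-Na pH 7.6, 10 mM MgCl2, 0.01% Nonidet P-40, 0.01% BSA. Enzyme 15 nM, pre-exposed to compound 15 min; substrates then added and fluorescence change tracked over 30 min.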
BAZ2B block – blocks human BAZ2B | 360,000 compounds, 4.4% hits | AlphaScreen BAZ2B-H3K14Ac peptide displacement | Potency, µM (highest dose often 114 µM), for the others: top-dose activity change, negative = inhibition, most hits filed as inhibitors; further: on the % scale 0 is the no-effect control and ±100 the full control effect; nearly all actives have a fitted effect of over 60% in size
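Inhibition is scored as reduced AlphaScreen emission. The BAZ2B/b-H3(5-23)K14Ac complex (50 nM each) in PBS pH 7.4, 0.01% Tween-20 meets compound (up to 110 uM) for 30 min at RT before bead addition.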
G9a inh – G9a (human) methyltransferase inhibition; G9a H3K9 monomethylation, AlphaScreen, 2 h; AID 504332; 350,000 compounds, 8.8% hits; Q96KQ7; Potency, µM (highest dose often 102 µM), inactives show at the highest dose activity, negative = inhibition, most hits filed as inhibitors; further: on the % scale 0 is the no-effect control and ±100 the full control effect; nearly all actives have a fitted effect of over 75% in size
Target sequence (Q96KQ7 913-1193 limits assumed): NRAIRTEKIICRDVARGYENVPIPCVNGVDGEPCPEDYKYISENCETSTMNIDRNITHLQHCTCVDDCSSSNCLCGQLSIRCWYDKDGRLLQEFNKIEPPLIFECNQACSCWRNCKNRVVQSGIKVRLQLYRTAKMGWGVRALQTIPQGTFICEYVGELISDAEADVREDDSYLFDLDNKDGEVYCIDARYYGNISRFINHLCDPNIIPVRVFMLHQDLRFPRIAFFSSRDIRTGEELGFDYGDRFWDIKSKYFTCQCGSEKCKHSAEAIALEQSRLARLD
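AlphaScreen read-out: biotin-H3K9 peptide (500 nM) methylation by 20 nM enzyme with 20 uM SAM, 2 h at room temperature after 15 min compound preincubation; anti-monomethyl H3K9 antibody plus donor/acceptor beads, 10 min dark.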
JMJD2A Tudor – JMJD2A Tudor domain (human) inhibition. Potency, µM (series often up to 114 µM), without a hit: at the highest dose activity change, negative = inhibition, usual class: inhibitors. AlphaScreen JMJD2A-Tudor / H3K4me3 peptide binding. O75164. 390,000 compounds, 4.4% hits. AID 504339; further: on the % scale 0 is the no-effect control and ±100 the full control effect; nearly all actives have a fitted effect of over 50% in size
L3MBTL1 block – L3MBTL1 (human) inhibition; AID 485360; Potency, µM (doses to about 57.1 µM), for the others: at the top dose activity, negative = inhibition, usual class: inhibitors; AlphaScreen L3MBTL1–H3K9me1 peptide binding; 230,000 compounds, 0.66% hits; further: on the % scale 0 is the no-effect control and ±100 the full control effect; nearly all actives have a fitted effect of over 60% in size
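Read-out is AlphaScreen signal from streptavidin donor and nickel chelate acceptor beads (10 ug/mL final each) bridging L3MBTL1 (50 nM) and biotinylated K9-monomethylated H3(1-15) peptide (75 nM), after 30 min compound exposure at room temperature.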
HP1b binding inh – HP1-beta chromodomain-methylated histone interaction inhibition | AlphaScreen HP1-beta / biotin-H3K9me3 peptide binding | Potency, µM (titrated, usually from 114 µM), inactives show top-dose activity change, negative = inhibition, actives largely listed as inhibitors | 390,000 compounds, 0.56% hits; further: nearly all actives have a fitted effect of over 70% in size
Target sequence (P83916 whole entry, looked up): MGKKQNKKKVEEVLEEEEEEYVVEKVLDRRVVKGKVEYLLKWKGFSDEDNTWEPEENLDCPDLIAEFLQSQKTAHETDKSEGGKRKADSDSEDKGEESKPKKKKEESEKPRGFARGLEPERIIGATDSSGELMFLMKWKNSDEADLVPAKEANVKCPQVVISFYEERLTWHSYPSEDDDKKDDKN
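Compound inhibition of the preformed complex between 50 nM HP1-beta and 50 nM biotinylated H3K9me3 peptide was read by AlphaScreen. Buffer was PBS pH 7.4 with 0.01% Tween-20. Incubations ran 30 min at room temperature, with 10 ug/mL donor/acceptor beads.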
An asterisk follows results filed as active; ? = inconclusive; nt = no result given; [ ] = dose if it differs, or a comment. In the library only some 12% were active in any assay of this set; here they are far more common. The call rests on the fitted dose curve; in most records, active means well fitted curve in the direction sought with a large enough effect; inconclusive means small, poorly fitted or top-dose-only effect, or another doubt; inactive means no such curve, though single readings can be large; an effect the other way counts as inactive or inconclusive. Potency means the concentration at half of the fitted maximal effect.

SMILES	Sfp PPTase inh	BAZ2B block	G9a inh	JMJD2A Tudor	L3MBTL1 block	HP1b binding inh
CCc1ccc(OCC(=O)N(Cc2ccc(OC)cc2)C2CCS(=O)(=O)C2)cc1 (stereo not drawn)	nt	-4.4%	4.3%[59 µM]	-6.7%	nt	7.5%
CCOC(=O)CSc1n[nH]c(-c2ccco2)n1	4.5%	10.8%	1.5%	?	nt	17.4%
COc1cc(C(=O)NC(=S)Nc2ccc(Cl)c(C(=O)O)c2)cc(OC)c1OC	-8.7%	-8.9%	nt	-26.4%	9.3%	3.5%
CCN(c1ccccc1)S(=O)(=O)c1ccc(Cl)c(NC(=O)CN(C)C2CCN(C)CC2)c1	79.4µM*	22.4µM*	11.2µM*	?	nt	?
COc1ccc(NC(=O)C(c2ccc(C)cc2)N(C)C(=O)/C=C\c2ccc3c(c2)OCO3)cc1 (stereo not drawn)	nt	-24.4%	-42.5%[59 µM]	?	nt	-5.2%
CCN(CCC(=O)O)c1ccccc1	-20.2%	?	?	?	nt	11.5%
CCN(CC)S(=O)(=O)c1ccc2c(c1)N(CC(=O)Nc1c(C)cccc1C)C(=O)CO2	nt	-2.4%	-19.7%[59 µM]	-3.7%	nt	19.9%
Cc1nnc(SCC(=O)N(C)CC(=O)Nc2ccccc2Cl)s1	nt	9.0%	50.1µM*	-3.0%	-12.2%	19.5%
Cc1c(C(=O)OCC(=O)NCc2ccco2)cccc1[N+](=O)[O-]	nt	50.1µM*	-38.3%[59 µM]	?	-25.7%	-13.7%
O=C(CNC(=O)c1ccccc1)N=Nc1c(O)[nH]c2ccc(Br)cc12	17.0%	-36.5%	-39.5%	-5.6%	nt	109.0%
CC(=O)Nc1c(C)nn(-c2ccccc2)c1N1CCC(C(=O)NCc2cccc(F)c2)CC1	nt	8.3%	-22.8%[59 µM]	-15.9%	nt	22.4%[57 µM]
COc1ccc(Nc2ccc(OC)cc2)cc1	2.82µM*	20µM*	nt	50.1µM*	15.8µM*	39.8µM*
O=C(O)c1ccc(N/N=C/c2ccc(-c3cc(Cl)ccc3Cl)o2)cc1	-26.2%	79.4µM*	-38.8%	39.8µM*	nt	-8.1%
COc1cc(OC)c(C2=NOC(C(=O)Nc3ccc4c(c3)OCO4)C2)cc1Cl (stereo not drawn)	-27.2%	-31.4%	39.8µM*	-28.8%	0.8%	-8.0%
C[C@@H](NC(=O)[C@@H]1Cc2ccccc2CN1)C(=O)NCc1ccco1	-7.3%	?	50.1µM*	-20.7%	nt	19.6%
COc1ccc(C(=O)Nc2cc(-c3ccccc3)nn2-c2ccccc2F)cc1	nt	-21.0%	-32.4%[12.7 µM]	-19.4%	5.4%	34.3%
COc1cc(-c2ccc3ncnc(NCc4nc(C)cs4)c3c2)cc(OC)c1OC	nt	nt	nt	-32.6%	nt	nt
Cc1c(C)n2c(SCC(=O)NCc3ccc4c(c3)OCO4)nnc2[nH]c1=O	nt	12.6%	19.5%[2.33 µM]	-6.2%	-2.3%	17.9%
Cc1cccc2nc(-c3ccco3)c(Nc3ccc4c(c3)OCCO4)n12	-1.4%	35.5µM*	?	56.2µM*	nt	?
CCOc1cc(N2CCOCC2)c(OCC)cc1NC(=O)COC(=O)CCOc1ccc(C(C)(C)C)cc1	nt	35.5µM*	4.3%[0.501 µM]	20µM*	-9.5%	?
CCn1c(SCC(=O)OC)nc2cc(S(=O)(=O)N3CCOCC3)ccc21	nt	0.4%	-29.6%[59 µM]	-4.1%	6.1%	36.0%
Cc1ccc([N+](=O)[O-])c(OCCCN2CCC(Cc3ccccc3)CC2)c1	nt	nt	nt	20µM*	nt	?
CCOc1ccc(C(=S)N2CCCC2)c(OCC)c1	50.1µM*	-19.8%	10µM*	-23.1%	-4.6%	-20.9%
Cc1ccc(-n2c(SCC(=O)O)nc3sc4c(c3c2=O)CCCC4)cc1	20.9%	-24.7%	4.4%	-7.0%	-0.7%	22.2%
CC(=O)Nc1sc(N)nc1-c1ccccc1	?	3.7%	?	-27.7%	nt	11.5%
SMILES	Sfp PPTase inh	BAZ2B block	G9a inh	JMJD2A Tudor	L3MBTL1 block	HP1b binding inh
COc1ccc(NC(=O)CN(C)C(=O)c2cccc(S(=O)(=O)N3CCN(Cc4ccccc4)CC3)c2)cc1	50.1µM*	?	17.8µM*	-22.0%	nt	11.3%
CCCCn1c(N)c(N(CC(C)C)C(=O)c2cccc(-n3cnnn3)c2)c(=O)[nH]c1=O	nt	2.8%	-6.4%[2.33 µM]	-4.8%	-0.1%	26.9%
FC(F)(F)c1ccccc1-c1cc(N2CCNCC2)ncn1	8.1%	nt	nt	nt	nt	nt
COc1cc(/C=C2/C(=N)N3C(=NC2=O)SN=C3S(C)(=O)=O)ccc1OS(=O)(=O)c1ccc(C)cc1	-12.0%	?	?	56.2µM*	nt	-17.4%
CCOC(=O)N1CCN(S(=O)(=O)c2ccc(C(=O)NNc3nc4ccc(Cl)cc4s3)cc2)CC1	5.1%	-5.8%	79.4µM*	-25.0%	-5.4%	22.7%
CCOC(=O)c1ccc(N2N=C(C)/C(=C/C=C/c3ccco3)C2=O)cc1	-1.6%	6.31µM*	?	?	31.6µM*	?
CN(c1ccccc1)S(=O)(=O)c1cccc(C(=O)NCCc2ccc(O)c(O)c2)c1	17.8µM*	-37.6%	8.91µM*	12.6µM*	?	?
